For nine compounds, outcome and AC50 results are on record in PubChem BioAssay (EPA / NIEHS).

Inconclusive results are not listed. Calls of active or inactive are those of the source. Rule for the calls, unless noted: active = hit-call score of the fitted dose curve at least 0.9, where 1 is the maximum; inactive = score below 0.9.

The target in test [1] is Paired box protein Pax-6 (Homo sapiens) (UniProt P26367). The test is described as follows: ATG_Pax6_CIS: Attagene CIS-FACTORIAL HepG2 Assay for human Paired Box 6 (PAX6) (AID 2282956). The following applies: HepG2 CIS-FACTORIAL PAX6 reporter transcription, RNA readout; actives raise or lower the signal. The gist of the method:
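Transient MRTU transfection of HepG2 → compound exposure 24 h → TriZol RNA, oligo(dT) RT → PCR, 6-FAM primer extension, HpaI cut → capillary electrophoresis; activity fitted both directions against DMSO.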

A short description of test [2]: ATG_PXRE_CIS: Attagene CIS-FACTORIAL HepG2 Assay for human Pregnane X Receptor Element (PXRE) (AID 2282957). The following applies: HepG2 Attagene CIS-FACTORIAL PXRE reporter, mRNA; actives raise or lower the signal. In a few lines:
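Transiently transfected HepG2 cells were dosed and incubated for 24 h. RNA was then isolated, DNase-treated, reverse-transcribed and reporter sequences amplified. Labeled, HpaI-digested fragments were quantified by capillary electrophoresis against DMSO.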

A short description of test [3]: ATG_PPRE_CIS: Attagene CIS-FACTORIAL HepG2 Assay for human Peroxisome Proliferator-activated Response Element (PPRE) (AID 2282958). The following applies: HepG2 PPRE cis-element reporter, Attagene transcription factor profiling; actives raise or lower the signal. The gist of the method:
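Read-out: fluorescent reporter mRNA fragments resolved by capillary electrophoresis after RT-PCR. HepG2 cells carried transiently transfected PPRE-driven cis reporter constructs and were dosed for 24 h; gain or loss of signal fitted relative to DMSO.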

Test [4] can be described thus: ATG_RORE_CIS: Attagene CIS-FACTORIAL HepG2 Assay for human RAR-related Orphan Receptor Element (RORE) (AID 2282959). Conditions: HepG2 Attagene cis-factorial RORE reporter, mRNA; actives raise or lower the signal. In a few lines: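 Readout: fluorescent reporter mRNA by RT-PCR plus capillary electrophoresis, 24 h after dosing transfected HepG2 cells. Endogenous transcription factor activity on a cis promoter element is measured. Gain or loss of signal fitted against DMSO.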

Test [5] in a line: ATG_Sox_CIS: Attagene CIS-FACTORIAL HepG2 Assay for human SRY-box transcription factor (SOX) (AID 2282960). The following applies: HepG2 Attagene cis-factorial SOX reporter, mRNA; actives raise or lower the signal. In a few lines:
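Read-out: fluorescent RT-PCR products of SOX1-linked reporter transcripts resolved by capillary electrophoresis, fitted bidirectionally against DMSO. Transiently transfected HepG2 cells, 24 h after chemical exposure, endogenous transcription factor activity.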

For test [6], the target named is Transcription factor Sp1 (Homo sapiens) (UniProt P08047). The test is described as follows: ATG_Sp1_CIS: Attagene CIS-FACTORIAL HepG2 Assay for human Specificity Protein 1 (Sp1) (AID 2282961). Conditions: HepG2 Sp1 cis-reporter transcription, actives raise or lower the signal. The gist of the method:
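Read-out: fluorescence of 6-FAM-labeled, HpaI-digested RT-PCR products separated by capillary electrophoresis. HepG2 cells carried transfected cis-element reporter units and were exposed to chemicals for 24 h; gain or loss of signal fitted relative to DMSO.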

Test [7] in a line: ATG_SREBP_CIS: Attagene CIS-FACTORIAL HepG2 Assay for human Sterol Regulatory Element Binding (SREBP) (AID 2282962). The following applies: HepG2 Attagene cis-factorial SREBP reporter, mRNA; actives raise or lower the signal. The gist of the method: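 Transfected HepG2 (cis-regulated reporter library, endogenous TFs) → compound 24 h → total RNA → oligo(dT) RT → reporter-specific PCR → FAM primer extension, HpaI cut → CE fluorescence. Fit bidirectional vs DMSO.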

The target of test [8] is Signal transducer and activator of transcription 3 (Homo sapiens) (UniProt P40763). The test is described as follows: ATG_STAT3_CIS: Attagene CIS-FACTORIAL HepG2 Assay for human Signal Transducer and Activator of Transcription 3 (STAT3) (AID 2282963). Conditions: HepG2, Attagene cis-factorial STAT3 reporter transcription; actives raise or lower the signal. In a few lines: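 After a 24 h compound incubation, total RNA from MRTU-transfected HepG2 cells was converted to cDNA and reporter sequences PCR-amplified, labelled and profiled by capillary electrophoresis. Gain and loss of signal were referenced to DMSO.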

A short description of test [9]: ATG_TA_CIS: Attagene CIS-FACTORIAL HepG2 Assay for human TA Basal Promoter (AID 2282964). Conditions: HepG2 Attagene CIS-factorial TA basal promoter reporter; actives raise or lower the signal. In a few lines:
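Fluorescence from labelled RT-PCR reporter fragments, separated by capillary electrophoresis, gives the signal. Cells: HepG2 transiently carrying multiple reporter units, 24 h chemical dosing. Gain or loss relative to DMSO.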

Test [10] can be described thus: ATG_TCF_b_cat_CIS: Attagene CIS-FACTORIAL HepG2 Assay for human T-Cell-Factor with beta-catenin (TCF/b-cat) (AID 2282965). Conditions: HepG2 TCF/beta-catenin cis-reporter transcription, actives raise or lower the signal. The gist of the method:
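Measured: reporter mRNA in HepG2 transiently transfected with cis-promoter reporter units, 24 h after chemical addition. Fitting was bidirectional, DMSO as negative control.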

Test [11] can be described thus: ATG_TAL_CIS: Attagene CIS-FACTORIAL HepG2 Assay for human TAL Basal Promoter (AID 2282966).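 Note: background control endpoint measuring basal TAL promoter reporter mRNA not a specific factor.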 The following applies: HepG2 Attagene cis-factorial TAL promoter reporter; actives raise or lower the signal. The gist of the method: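 Readout: reporter mRNA, fluorescence by CE. System: HepG2, transient multi-reporter transfection, endogenous TF activity. Exposure: 24 h. Analysis: bidirectional, DMSO-normalized; background control.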

Test [12] can be described thus: ATG_TGFb_CIS: Attagene CIS-FACTORIAL HepG2 Assay for human Transforming Growth Factor (TGF) (AID 2282967). Conditions: HepG2 Attagene CIS TGFb reporter, mRNA transcription; actives raise or lower the signal. In a few lines: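 Bidirectional fitting relative to DMSO gave the endpoint. Underlying data: reporter mRNA from HepG2 cells carrying transiently transfected cis-regulated reporter constructs, harvested 24 h after dosing and analyzed by RT-PCR and capillary electrophoresis.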

Test [13] concerns the target Estrogen receptor (Homo sapiens) (UniProt P03372). In words: ATG_ERa_TRANS: Attagene TRANS-FACTORIAL HepG2 Assay for human Estrogen Receptor alpha (ERa) (AID 2282970; active = hit-call score of the fitted dose curve at least 0.9, where 1 is the maximum). Conditions: HepG2 Attagene TRANS ERa GAL4 reporter, mRNA. In a few lines: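 Transactivation via ERa-Gal4 chimera in HepG2; 24 hour incubation; reporter mRNA detected by fluorescence RT-PCR and capillary electrophoresis.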

For test [14], the target named is X-box-binding protein 1 (Homo sapiens) (UniProt P17861). The test is described as follows: ATG_Xbp1_CIS: Attagene CIS-FACTORIAL HepG2 Assay for human X-box Binding Protein 1 (XBP1) (AID 2282972). Conditions: HepG2 XBP1 cis-element reporter, Attagene multiplex; actives raise or lower the signal. In a few lines: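 HepG2, transient MRTU transfection (cis-promoter driven), 24 h compound exposure. Total RNA → oligo(dT) RT → PCR → 6-FAM labeling → HpaI cut → CE. Bidirectional fit vs DMSO.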

Test [15] is described as follows: ATG_GAL4_TRANS: Attagene TRANS-FACTORIAL HepG2 Assay for GAL4 (Internal Marker) (AID 2282976; active = hit-call score of the fitted dose curve at least 0.9, where 1 is the maximum). The following applies: HepG2 Attagene TRANS GAL4 internal marker reporter. In a few lines: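 Fluorescence from capillary electrophoresis of labelled RT-PCR products quantifies reporter mRNA induction after 24 h dosing of HepG2 cells carrying transfected GAL4-UAS reporter transcription units. Vehicle DMSO serves as baseline.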

Test [16] in a line: ATG_VDRE_CIS: Attagene CIS-FACTORIAL HepG2 Assay for human Vitamin D Receptor Element (VDRE) (AID 2282968). Conditions: HepG2 VDRE cis-reporter transcription, actives raise or lower the signal. The gist of the method: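 In transiently transfected HepG2 liver cells, gain or loss of reporter mRNA after 24 h exposure is scored relative to DMSO, using fluorescence detection by capillary electrophoresis of RT-PCR products.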

Test [17] can be described thus: ATG_M_19_TRANS: Attagene TRANS-FACTORIAL HepG2 Assay for M19 Transcription Factor (Internal Marker) (AID 2282974; active = hit-call score of the fitted dose curve at least 0.9, where 1 is the maximum). The following applies: HepG2 Attagene TRANS-FACTORIAL M19 internal marker reporter. The gist of the method: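 24 h chemical exposure of transiently transfected HepG2 (MRTU library). RNA → oligo(dT) RT → PCR → 6-FAM labelling → HpaI cut → CE fluorescence. Positive-direction fit vs DMSO baseline; background internal-marker readout.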

Chain of Transcription factor Sp1 (Homo sapiens) (P08047 whole entry, looked up): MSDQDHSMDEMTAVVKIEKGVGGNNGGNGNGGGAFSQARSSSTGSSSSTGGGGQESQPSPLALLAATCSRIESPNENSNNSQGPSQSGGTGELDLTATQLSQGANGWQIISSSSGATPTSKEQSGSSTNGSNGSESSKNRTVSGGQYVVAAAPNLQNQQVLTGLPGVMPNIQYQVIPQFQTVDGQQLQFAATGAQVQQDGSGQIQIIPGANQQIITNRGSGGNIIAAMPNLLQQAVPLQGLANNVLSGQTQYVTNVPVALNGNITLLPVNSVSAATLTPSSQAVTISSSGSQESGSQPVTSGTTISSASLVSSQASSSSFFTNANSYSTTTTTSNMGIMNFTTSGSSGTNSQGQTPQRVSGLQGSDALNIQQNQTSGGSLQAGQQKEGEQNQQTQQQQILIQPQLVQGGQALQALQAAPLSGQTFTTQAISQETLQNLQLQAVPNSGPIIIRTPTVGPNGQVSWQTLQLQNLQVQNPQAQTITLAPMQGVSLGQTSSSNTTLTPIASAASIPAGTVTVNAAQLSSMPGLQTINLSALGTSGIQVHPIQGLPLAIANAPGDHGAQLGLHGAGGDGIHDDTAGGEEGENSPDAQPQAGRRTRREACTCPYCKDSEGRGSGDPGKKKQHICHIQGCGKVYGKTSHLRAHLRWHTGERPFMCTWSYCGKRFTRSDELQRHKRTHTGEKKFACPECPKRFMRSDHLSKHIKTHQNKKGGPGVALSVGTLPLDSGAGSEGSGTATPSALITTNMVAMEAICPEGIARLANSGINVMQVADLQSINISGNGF
Chain of Estrogen receptor (Homo sapiens) (P03372 whole entry, looked up, the tested form may be a part): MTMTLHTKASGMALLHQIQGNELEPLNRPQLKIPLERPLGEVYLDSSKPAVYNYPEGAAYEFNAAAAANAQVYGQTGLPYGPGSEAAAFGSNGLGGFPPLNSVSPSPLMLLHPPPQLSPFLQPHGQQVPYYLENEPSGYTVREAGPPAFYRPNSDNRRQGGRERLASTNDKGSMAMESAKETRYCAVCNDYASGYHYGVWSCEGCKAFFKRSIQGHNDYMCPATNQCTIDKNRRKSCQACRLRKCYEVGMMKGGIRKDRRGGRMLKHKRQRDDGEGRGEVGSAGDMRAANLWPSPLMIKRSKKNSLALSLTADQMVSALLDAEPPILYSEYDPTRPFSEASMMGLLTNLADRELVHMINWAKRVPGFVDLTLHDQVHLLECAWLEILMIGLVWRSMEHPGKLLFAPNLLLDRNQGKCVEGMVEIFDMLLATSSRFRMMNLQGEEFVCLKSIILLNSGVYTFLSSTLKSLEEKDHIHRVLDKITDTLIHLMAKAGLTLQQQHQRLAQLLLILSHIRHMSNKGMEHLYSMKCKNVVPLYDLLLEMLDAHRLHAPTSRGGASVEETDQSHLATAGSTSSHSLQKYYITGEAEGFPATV
Chain of Paired box protein Pax-6 (Homo sapiens) (P26367 whole entry, looked up): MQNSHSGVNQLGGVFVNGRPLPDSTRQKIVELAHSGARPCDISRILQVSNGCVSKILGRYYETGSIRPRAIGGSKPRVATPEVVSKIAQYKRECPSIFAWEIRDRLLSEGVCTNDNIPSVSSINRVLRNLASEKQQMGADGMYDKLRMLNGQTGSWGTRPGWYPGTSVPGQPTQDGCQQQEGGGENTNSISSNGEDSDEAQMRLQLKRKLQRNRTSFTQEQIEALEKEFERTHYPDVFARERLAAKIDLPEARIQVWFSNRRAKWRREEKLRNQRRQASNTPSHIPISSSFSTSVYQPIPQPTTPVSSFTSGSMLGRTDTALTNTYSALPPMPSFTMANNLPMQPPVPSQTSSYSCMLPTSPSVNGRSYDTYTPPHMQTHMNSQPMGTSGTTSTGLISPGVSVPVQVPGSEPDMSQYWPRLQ
Chain of Signal transducer and activator of transcription 3 (Homo sapiens) (P40763 whole entry, looked up): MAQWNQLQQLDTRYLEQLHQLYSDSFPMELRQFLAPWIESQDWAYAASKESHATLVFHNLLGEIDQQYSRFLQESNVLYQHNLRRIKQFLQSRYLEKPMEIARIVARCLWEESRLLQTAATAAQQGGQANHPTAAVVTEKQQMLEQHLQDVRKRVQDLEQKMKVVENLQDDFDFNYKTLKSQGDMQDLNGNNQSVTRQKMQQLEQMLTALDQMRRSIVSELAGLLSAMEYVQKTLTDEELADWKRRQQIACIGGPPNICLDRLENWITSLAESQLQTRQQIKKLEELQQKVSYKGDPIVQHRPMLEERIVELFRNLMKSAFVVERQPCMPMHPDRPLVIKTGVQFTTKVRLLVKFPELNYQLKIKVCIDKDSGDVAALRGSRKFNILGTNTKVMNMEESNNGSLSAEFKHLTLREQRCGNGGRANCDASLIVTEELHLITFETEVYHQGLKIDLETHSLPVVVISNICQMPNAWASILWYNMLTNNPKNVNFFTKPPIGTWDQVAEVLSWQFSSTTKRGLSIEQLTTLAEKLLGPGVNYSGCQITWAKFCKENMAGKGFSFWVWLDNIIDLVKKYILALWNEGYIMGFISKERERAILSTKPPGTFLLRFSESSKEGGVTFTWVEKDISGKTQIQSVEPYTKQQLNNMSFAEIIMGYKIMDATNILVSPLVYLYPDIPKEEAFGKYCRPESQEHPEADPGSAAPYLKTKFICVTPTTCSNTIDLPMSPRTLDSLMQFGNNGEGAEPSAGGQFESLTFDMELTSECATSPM
Chain of X-box-binding protein 1 (Homo sapiens) (P17861 whole entry, looked up): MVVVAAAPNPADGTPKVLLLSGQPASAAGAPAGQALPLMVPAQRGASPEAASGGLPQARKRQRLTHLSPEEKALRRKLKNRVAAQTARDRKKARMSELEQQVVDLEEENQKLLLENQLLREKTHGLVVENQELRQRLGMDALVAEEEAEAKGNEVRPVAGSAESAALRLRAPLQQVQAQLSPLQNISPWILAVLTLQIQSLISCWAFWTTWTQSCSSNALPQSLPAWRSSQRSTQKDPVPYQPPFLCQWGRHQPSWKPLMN

As to `CC(C)=CCC[C@H](C)CCO`, the compound was called inactive in test [1], in test [2], in test [3], in test [4], in test [5] and in [6]. The call in test [7], in test [8], in [9], in test [10], in test [11] and in test [12] was inactive. Also, the compound was classed as inactive in test [13], in [14] and in test [15].

A word on the AC50: it is the concentration giving half of the maximal activity seen. For the compound `CC(C)(Oc1ccc(C2CC2(Cl)Cl)cc1)C(=O)O` (stereo unspecified), the compound was classed as inactive in test [1], in test [4], in test [5], in test [6], in test [7] and in [8]. Besides, the compound was called inactive in test [9], in [10], in [11], in test [16], in test [13] and in test [14]. The call in [17] and in [15] was inactive. Besides, the results for the AC50 in test [2] and in test [3] were 41.1 µM (active) and 48.3 µM (active), respectively.

As for `NNC(=O)c1cccc(C(=O)NN)c1`, the outcome in [1], in [2], in test [3], in test [4], in test [5] and in test [6] was inactive. The result in test [7], in test [8], in test [9], in test [10], in [11] and in test [12] was inactive. In addition, the result in [16], in [14] and in [15] was inactive.

In the case of `COC(=O)c1c(C)cc(O)c(C)c1O`, the outcome in [1], in test [2], in test [3], in test [4], in test [5] and in [6] was inactive. Also, the outcome in test [7], in test [8], in [9], in [10], in [12] and in [16] was inactive. Moreover, the outcome in test [14], in [17] and in test [15] was inactive. Further, the half-maximal activity concentration (AC50) in test [13] is 38.7 µM (active).

As to `O=C(O)c1ccccc1Nc1cccc(C(F)(F)F)c1`, the compound was called inactive in test [1], in test [5], in [6], in [8], in test [10] and in [11]. Moreover, the call in [12] and in [13] was inactive. Further, the concentration at half-maximal activity (AC50) was 5.5 µM (active) in test [2]; 33 µM (active) in test [3]; 100 µM (active) in test [4]; 26.5 µM (active) in test [7]; 100 µM (active) in test [9]; 76.5 µM (active) in test [14].

Regarding `Cc1oncc1C(=O)Nc1ccc(C(F)(F)F)cc1`, the compound was classed as inactive in test [1], in test [2], in test [4], in test [5], in test [6] and in test [7]. Besides, the outcome in [8], in test [9], in test [10], in [11], in [12] and in test [13] was inactive. Also, the result in test [14] and in [15] was inactive. The AC50 in [3] was 100 µM (active).

For the compound `OC1CCCCCCCCCCC1`, the call in [1], in [3], in test [4], in test [5], in [6] and in test [7] was inactive. Also, the call in [8], in test [9], in test [10], in [11] and in test [14] was inactive. Moreover, the AC50 in [2] was 4.47 µM (active); in test [13], 10.6 µM (active).

As for `CC(=O)CC(N)=O`, the call in test [1], in [3], in [4], in [5], in test [6] and in test [7] was inactive. For the same compound, the compound was classed as inactive in test [8], in [9], in [10], in [11], in test [12] and in test [16]. The result in test [14], in test [17] and in test [15] was inactive. In addition, the AC50 in [2] is 0.0836 µM (active).

With `C1=CCCC1`, the call in test [1], in [2], in test [3], in test [4], in [5] and in test [6] was inactive. Further, the call in test [7], in test [8], in test [9], in test [10], in [11] and in test [12] was inactive. In addition, the compound was called inactive in test [13], in test [14], in [17] and in [15].
